Screening results from PubChem BioAssay.
IDE exosite inh: exo-site inhibitors of human insulin-degrading enzyme | P14735 | purified IDE, FL-6b probe fluorescence polarization; stronger effect = lower value | 6.3% of 17,000 active | z-score at 20 µM;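 active = z-score of -3 or lower, meaning strong loss of probe binding signal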;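 note: His-tagged human IDE residues 42-1019 made in E. coli with 30 nM FL-6b probe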
Of the large screens only hits and unclear results are named; the others gave an inactive call; ! = not active in a repeat. Only a selection was taken, and hits are over-represented in it overall.

Cn1cnc(S(=O)(=O)N2CCCCN3[C@H](CO)[C@@H](c4ccc(-c5ccccc5F)cc4)[C@@H]3C2)c1	IDE exosite inh -11
O=C(c1ccc(F)cc1)N1CC(=O)N2[C@H](CO)[C@@H](c3ccc(-c4ccccc4)cc3)[C@H]2C1	none
Cc1ccccc1-c1ccc([C@@H]2[C@@H](CO)N3CCCCN(S(=O)(=O)Cc4ccccc4)C[C@H]23)cc1	none
O=C(Nc1ccccc1)N1CCCCN2[C@H](CO)[C@@H](c3ccc(-c4ccccc4)cc3)[C@@H]2C1	none
COc1cccc(C#Cc2ccc([C@H]3[C@@H](CO)N4C(=O)CN(C(=O)Cc5cccnc5)C[C@@H]34)cc2)c1	none
CN(C)C(=O)c1cccc(-c2ccc(C3[C@H]4CNC[C@@H]3N4Cc3nccs3)cc2)c1 (stereo partly specified)	none
N#C[C@H]1[C@@H](c2ccccc2-c2ccccc2)[C@@H](CO)N1C(=O)Cc1cccnc1	none
CCS(=O)(=O)N1CCCCN2[C@H](CO)[C@@H](c3ccc(-c4ccccc4C)cc3)[C@@H]2C1	IDE exosite inh -18
O=C(C1CCOCC1)N1CC(=O)N2[C@H](CO)[C@H](c3ccc(-c4ccccc4F)cc3)[C@@H]2C1	none
CC(=O)N1CC(=O)N2[C@H](C1)[C@H](c1ccc(-c3ccc(C)cc3)cc1)[C@@H]2CO	none
CC(C)[C@H]1C(=O)N[C@H](c2cccc(Cl)c2)CC=CC[C@@H](C)Oc2ccccc2C(=O)N1C (mixture of isomers)	none
COc1ccccc1-c1ccccc1[C@H]1[C@@H](C#N)N(C(=O)CN(C)C)[C@H]1CO	none
CN(C)C(=O)c1cccc(-c2ccc([C@H]3[C@H]4CN(C(=O)C5CCCCC5)CC(=O)N4[C@H]3CO)cc2)c1	none
Cc1ccccc1-c1ccc([C@H]2[C@@H](CO)N3CCCCN(S(=O)(=O)c4ccc(F)cc4)C[C@H]23)cc1	none
COc1cccc(-c2ccc([C@@H]3[C@@H](CO)N4C(=O)CN(C(=O)NC(C)C)C[C@H]34)cc2)c1	IDE exosite inh -3.5
COc1cccc(NC(=O)N2CC(=O)N3[C@H](C2)[C@H](c2ccc(C4=CCCC4)cc2)[C@@H]3CO)c1	none
Cn1cnc(S(=O)(=O)N2CCCCN3[C@H](CO)[C@H](c4ccc(C5=CCCCC5)cc4)[C@@H]3C2)c1	none
CCN(C[C@H]1[C@H](c2ccccc2)[C@@H](CO)N1C(C)=O)C(=O)c1ccccn1	none
O=C(c1ccccn1)N1C[C@@H]2N[C@H](C1)C2c1ccc(-c2ccccc2F)cc1 (stereo partly specified)	IDE exosite inh -5.8!
COc1ccc(-c2ccc([C@@H]3[C@H]4CNCC(=O)N4[C@H]3CO)cc2)cc1	none
O=C(NC1CCCCC1)N1CC(=O)N2[C@H](CO)[C@@H](c3ccc(/C=C/c4ccccc4)cc3)[C@H]2C1	IDE exosite inh -4.4
COc1ccc(C#Cc2ccc([C@@H]3[C@@H](CO)N4CCCCN(S(=O)(=O)c5ccccc5)C[C@H]34)cc2)cc1	none
CS(=O)(=O)N1CC(=O)N2[C@H](C1)[C@H](c1ccc(Br)cc1)[C@@H]2CO	none
CN(C)CC(=O)N1CCCCN2[C@@H](CO)[C@@H](c3ccc(-c4cncnc4)cc3)[C@@H]2C1	none
O=C(C1CCCCC1)N1CC(=O)N2[C@H](CO)[C@@H](c3ccc(C#Cc4cccc(F)c4)cc3)[C@H]2C1	none
O=C1NCCOCn2nncc2CC[C@H]1Cc1cccc(Cl)c1	none
Cc1cccc(-c2ccc([C@H]3[C@@H](CO)N4CCCCN(S(=O)(=O)c5cccc(C)c5)C[C@@H]34)cc2)c1	none
CN(C)CC#Cc1ccc([C@@H]2[C@H]3CN(CC4CC4)CCCCN3[C@H]2CO)cc1	none
CN(C)CC(=O)N1[C@@H](C#N)[C@@H](c2ccc(-c3ccccc3F)cc2)[C@@H]1CO	none
COc1ccc(C#Cc2ccc([C@@H]3[C@H]4CN(C(=O)NC(C)C)CC(=O)N4[C@H]3CO)cc2)cc1	none
COc1ccc(C#Cc2ccc([C@@H]3[C@H](CO)N4CCCCN(S(=O)(=O)c5ccccc5)C[C@@H]34)cc2)cc1	none
COCC#Cc1ccc([C@@H]2[C@H](CO)N3CCCCN(S(=O)(=O)c4ccccc4F)C[C@@H]23)cc1	IDE exosite inh -4.5
CN(C)CC#Cc1ccc([C@@H]2[C@H]3CN(C(=O)CN(C)C)CCCCN3[C@H]2CO)cc1	none
COCCNC(=O)C[C@@H]1CC[C@H]2[C@@H](COC[C@H](O)CN2S(=O)(=O)c2ccccc2F)O1	none
O=C(CC1CC1)N1CC(=O)N2[C@H](C1)[C@H](c1ccc(C#Cc3cccc(F)c3)cc1)[C@@H]2CO	none
O=C(c1ccc(F)cc1)N1CCCCN2[C@H](CO)[C@H](c3ccc(/C=C/c4ccccc4)cc3)[C@H]2C1	none
O=C(C1CCOCC1)N1CC(=O)N2[C@H](CO)[C@@H](c3ccc(-c4ccccc4F)cc3)[C@H]2C1	none
CCC(=O)N1[C@H](CO)[C@@H](c2ccc(-c3cccnc3)cc2)[C@@H]1CN(CC)C(C)=O	none
O=C(C1CCC1)N1CC(=O)N2[C@H](CO)[C@H](c3ccc(C#Cc4cccc(F)c4)cc3)[C@H]2C1	IDE exosite inh -10
CCCNC(=O)N1[C@H](CNC(=O)c2ccc(F)cc2)[C@H](c2ccccc2)[C@@H]1CO	none
